From PubChem BioAssay come the findings set out here.

Values without a mark were called inactive. No rule for the calls is given here.

Lethal factor (Bacillus anthracis), sequence (P15917 whole entry, looked up): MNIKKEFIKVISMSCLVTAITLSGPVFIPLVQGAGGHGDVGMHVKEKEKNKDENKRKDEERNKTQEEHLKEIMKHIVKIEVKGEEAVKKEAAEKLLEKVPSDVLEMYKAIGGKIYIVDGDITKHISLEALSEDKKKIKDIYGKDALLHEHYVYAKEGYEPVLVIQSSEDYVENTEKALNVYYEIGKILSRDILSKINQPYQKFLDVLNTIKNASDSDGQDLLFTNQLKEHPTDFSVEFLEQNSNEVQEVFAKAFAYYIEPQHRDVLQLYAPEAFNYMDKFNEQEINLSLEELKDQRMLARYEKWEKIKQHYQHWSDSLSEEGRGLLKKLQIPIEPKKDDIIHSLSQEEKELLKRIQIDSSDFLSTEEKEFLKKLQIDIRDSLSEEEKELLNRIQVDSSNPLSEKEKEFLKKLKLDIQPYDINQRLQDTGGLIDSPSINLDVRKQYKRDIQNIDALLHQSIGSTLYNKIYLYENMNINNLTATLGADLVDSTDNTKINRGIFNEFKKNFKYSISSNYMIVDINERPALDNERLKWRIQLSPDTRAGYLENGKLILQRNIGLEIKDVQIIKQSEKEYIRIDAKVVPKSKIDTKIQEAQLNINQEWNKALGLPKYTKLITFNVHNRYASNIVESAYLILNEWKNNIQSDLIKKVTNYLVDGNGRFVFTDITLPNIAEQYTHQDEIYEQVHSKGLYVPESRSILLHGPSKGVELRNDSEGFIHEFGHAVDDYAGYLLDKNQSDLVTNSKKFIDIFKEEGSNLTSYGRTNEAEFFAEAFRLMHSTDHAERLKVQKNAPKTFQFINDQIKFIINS

This assay concerns the target Lethal factor (Bacillus anthracis) (UniProt P15917). In words: Bacillus anthracis lethal factor inhibition, microsphere flow cytometry protease assay, validation at 10 µM (AID 588461). The note with it: multiplex microsphere protease cleavage assay, hits give high values.
Usually inhibition stands for the relative decrease from the control value, in per cent. Take `CCn1c2ccccc2c2cc(CC(N)=O)ccc21`: the inhibition was -0.1%. With `O=C(N1CCCC1)C12CC3CC(C1)CC(C(=O)N1CCCC1)(C3)C2` the figure was -8%; with `O=C(NCCCCCc1nc2ccccc2[nH]1)c1ccccc1Cl`, 3.6%. Regarding `Nc1cnn(C2OC(CO)C(O)C2O)c(=O)n1` (configuration not stated), the inhibition is -3.7%.

For `COc1ccc(-c2onc(C)c2-c2ccc(C(=O)OC(C)C)o2)c(O)c1`, the inhibition is 0.9%. With `O=C(/C=C/c1ccccc1)NC(=O)c1ccccc1O` the figure was -5.7%; with `COc1cc2c(cc1OC)C(C)=NC1(CCCCC1)C2`, -0.4%.
